The list is not random: actives were taken first. Their share in the collection is about 12%.
RORg inh: inhibitors of mouse ROR gamma transcriptional activity | Drosophila S2 Gal4-RORgamma UAS-luciferase reporter, 20 h | hit rate 5.4% among 310,000 | Potency, µM (highest dose often 53.6 µM), without a hit: at the top dose activity change, negative = inhibition, actives largely listed as inhibitors | AID 2551; also: nearly all actives have a fitted effect of over 60% in size
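ROR gamma transcriptional activity was tracked as Gal4-UAS luciferase output in stably transfected Drosophila Schneider cells, with compound added 1 hr before 700 uM copper sulfate induction and a 20 hr ambient-temperature incubation.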
PLK1 PBD inh: PLK1 (human) polo-box domain binding inhibition; Potency, µM, for the others: max response, negative = inhibition, usual class: inhibitors; Plk1 PBD binding of FITC phosphopeptide, fluorescence polarization; AID 720504; P53350; hit rate 2.8% among 360,000; also: series mostly up to about 57 µM; nearly all actives have a fitted effect of over 65% in size
ALDH1A1 inh: blocks purified human ALDH1A1 activity; P00352; Purified ALDH1A1, NADH fluorescence, propionaldehyde substrate; Potency, µM (series often up to 75.3 µM), inactives show at the top dose activity, negative = inhibition, most hits filed as inhibitors; hit rate 7.3% among 220,000; active = well fitted inhibition curve with a large enough effect, not every such curve was filed as active; inconclusive = small, poorly fitted or top-dose-only effect, or another doubt; inactive = no such curve, though single readings can be large or run the other way;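 also: plate controls were no enzyme wells and a reference inhibitor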
Sfp inh: Sfp phosphopantetheinyl transferase inhibition; AID 1490; hit rate 3.5% among 310,000; Biochemical Sfp PPTase activity, qHTS; Potency, µM, for the others: largest response in the series, negative = inhibition, most hits filed as inhibitors; Q9F4F7;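 also: the enzyme is Sfp with the accession as filed and its product quenches rhodamine fluorescence; 0% = enzyme reaction without inhibitor and -100% = no enzyme wells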
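Fluorescence-quenching assay: 15 nM Sfp-PPTase preincubated 15 min at room temperature with compound, then 5 uM rhodamine-CoA and 12.5 uM BHQ-2-labelled YbbR peptide added. Fluorescence (ex 525/em 598 nm) read at start and after 30 min; difference gives rate.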
VP16 counter: Gal4-VP16 reporter inhibition counter-screen | Potency, µM (top dose mostly 53.6 µM), for the others: at the top dose activity, negative = inhibition, actives largely listed as inhibitors | hit rate 3.5% among 310,000 | Drosophila S2 Gal4-VP16 UAS-luciferase, luminescence, 20 h;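 also: Gal4-VP16 expression switched on by copper sulfate through the metallothionein promoter; nearly all actives have a fitted effect of over 50% in size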
* hit, by the source's call; ? = inconclusive; . = no result shown. Unless noted, calls follow the shape of the dose curve; as a rule, active = well fitted curve in the direction sought with a large enough effect; inconclusive = small, poorly fitted or top-dose-only effect, or another doubt; inactive = no such curve, though single readings can be large; an effect the other way counts as inactive or inconclusive. Unless noted, % is scaled to controls: 0 for no effect and ±100 for the full control effect; potency is read from the fitted curve at half-maximal effect.

SMILES | RORg inh | PLK1 PBD inh | ALDH1A1 inh | Sfp inh | VP16 counter
O=C(COc1ccccc1)N1N=C(c2cccnc2)CC1(O)C(F)(F)F (stereo not drawn) | -27% | -10% | ? | 7% | 19%
CCOC(=O)c1cnc(-n2nc(C)cc2C)nc1Oc1ccc(C(=O)OC)cc1 | -22% | -8% | . | -3% | 3%
CC(=O)Nc1nnc(C2=COCCO2)o1 | 2% | -1% | ? | -60% | 0%
COc1ccccc1NC(=S)NC(=O)c1ccc(Cn2cc(Br)cn2)cc1 | 7.9µM* | -14% | ? | -27% | ?
CC1CCCC(C)N1C(=O)COC(=O)CSc1ccc([N+](=O)[O-])cc1 (stereo not drawn) | . | 19µM* | . | . | .
Cc1cccc(NC(=O)CN(c2ccc(F)cc2)S(C)(=O)=O)c1 | 5.6µM* | -16% | ? | -24% | 5µM*
O=C(NCc1cccnc1)c1cccn1-c1ncc(C(F)(F)F)cc1Cl | 2% | 30µM* | 4% | 12% | -1%
CC1C/C(=N/NC(=O)c2ccc(CSc3nc4ccccc4[nH]3)cc2)CC(C)(C)C1 (stereo not drawn) | 17% | -9% | 25µM* | -8% | -6%
O=C(O)C1CSC(c2ccc3c(c2)OCO3)N1 (stereo not drawn) | 4% | 11µM* | . | 25µM* | ?
Cc1ccc(N=C2NC(=O)/C(=C/c3cccnc3)S2)c(C)c1 | -29% | ? | . | 7% | -6%
CCOC(=O)c1sc(Nc2nc3cc4c(cc3s2)OCO4)cc1C | 5µM* | 1% | ? | -8% | 6.3µM*
CCOc1ccc(/C=N/NC(=S)NC2CC3CC2C2C=CCC32)cc1 (stereo not drawn) | 5µM* | 6% | 8% | 22% | 4.5µM*
COc1cc(/C=N/Nc2nc(=O)[nH]nc2C)cc([N+](=O)[O-])c1O | -47% | 3% | . | 56µM* | -4%
COc1ccccc1Cn1c(=S)[nH]c2cc(C(=O)NC(C)C)ccc2c1=O | 0% | -6% | . | 1% | -10%
CCn1c(COc2cccc(C)c2)nnc1SCC(=O)N1CCCC1 | ? | -2% | 10% | -7% | -8%
Cc1ccc(CNC(=O)CN2CCC(C(N)=O)CC2)cc1 | 32% | -9% | -7% | 11% | -3%
CCOc1ccc(/C=C2\SC(=S)N(CCC(=O)Nc3ccccc3C(=O)O)C2=O)cc1 | 17% | 24µM* | . | -3% | -10%
COC(=O)Cn1c(=NC(=O)c2ccc([N+](=O)[O-])s2)sc2cc(Br)ccc21 | 34% | . | 8.9µM* | -13% | -8%
O=[N+]([O-])c1ccccc1/C=C/C=N/n1c(-c2cc(-c3ccccc3)n[nH]2)n[nH]c1=S | ? | ? | 12% | 18µM* | -19%
CCCCn1c(N)c(N(Cc2ccccc2OC)C(=O)C(C)C)c(=O)[nH]c1=O | 28% | -3% | . | 5% | -18%
COc1cccc(C(=O)Nc2ccc3c(c2)C(=O)c2ccccc2C3=O)c1 | ? | 27µM* | -5% | -8% | ?
CCOC(=O)c1sc2nc(C)[nH]c(=S)c2c1C | 0.56µM* | 2% | -10% | 20% | 0.79µM*
Cn1c(=S)[nH]c2ccccc21 | 13µM* | -30% | -15% | -3% | ?
O=C(NCCc1ccccc1)c1cccc(N2CCCC2=O)c1 | 11µM* | -12% | . | 7% | 10µM*
CCN(C)C1CN(Cc2cn(CCCC(=O)OC)nn2)S(=O)(=O)C1 (stereo not drawn) | . | 1% | . | . | .
SMILES | RORg inh | PLK1 PBD inh | ALDH1A1 inh | Sfp inh | VP16 counter
COC(=O)c1cnc(SCc2ccc(Cl)cc2)n1C | -18% | -12% | 5% | 13% | ?
O=C(OC1CC2CC1[C@H]1CCCCN1C2=O)N1CCC(c2ccccc2)CC1 (stereo partly drawn) | . | -14% | . | . | .
COc1ccc(C(=O)NC(=S)Nc2ccc([N+](=O)[O-])cc2C)cc1OC | 16µM* | -8% | 14µM* | 56µM* | ?
COc1ccc(NC(=O)c2ccc(-c3ccc(-c4noc(C)n4)cc3C)cc2)cc1N1CCN(C)CC1 | 20µM* | -9% | -12% | 32µM* | 32µM*
CC(C)(C)NC(=O)NC(=O)CN1CCCCCCC1 | 11% | 0% | ? | 13% | -13%
COc1cc(OC)cc(C2=Cc3ccccc3C(CC(=O)c3ccco3)N2c2ccc(-c3ccc(C(N)=O)cc3)cc2)c1 (stereo not drawn) | . | -23% | . | . | .
CCN(CC)CCCNC1=C(Cl)C(=O)c2ccccc2C1=O | 7.9µM* | -6% | 3% | -3% | ?
COC(=O)c1ccc(/C=N/NC(=O)CC(=O)NC(C)C)cc1 | 3% | -5% | -8% | 0% | -1%

High-throughput results: PubChem, National Center for Advancing Translational Sciences (NCATS)
